IMPase Li cell: membrane-permeable IMPase blocker, potentiated with lithium. CHO-M1 cells, IP1 TR-FRET (IP-One), carbachol + lithium. Potency, µM (titrated, usually from 59.4 µM), inactives show at the top dose activity, negative = IMPase inhibition, hits mostly inhibitors. 0.35% of 210,000 active;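 further: IP1 builds up when IMPase is blocked and the TR-FRET signal falls; potency means the concentration at half of the fitted maximal effect; plate controls were basal vehicle for no effect and high inhibitor control for full effect; nearly all actives have a fitted effect of over 50% in size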
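Test compounds were applied to CHO-M1 cells previously cultured for 16–30 h at 2000 per well. A small lithium amount accompanied them; after 30 min at 37C, IP1 was quantified by TR-FRET.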
12-hLO inh: inhibitors of human 12-lipoxygenase (ALOX12). 0.12% of 150,000 active. P18054. purified 12-hLO, xylenol orange hydroperoxide absorbance. Potency, µM (titrated, usually from 57.1 µM), for inactives: top-dose activity change, negative = inhibition, most hits filed as inhibitors; further: potency means the concentration at half of the fitted maximal effect; nearly all actives have a fitted effect of over 55% in size
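Purified human 12hLO (150 nM), preincubated 15 min with compound, then 40 uM arachidonic acid for 30 min, room temperature, Hepes pH 7.0 with 0.01% Triton X-100. Hydroperoxide detected by ferrous iron/xylenol orange; 573/405 nm absorbance ratio gives reaction progress.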
PNC assembly inh: perinucleolar compartment assembly inhibition; PC3M PTB-GFP, PNC prevalence imaging, 16 h; hits give low values; activity change (PNC), negative = inhibition, % at 10 µM; 3.1% of 140,000 active;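 active means readout at or below -70, meaning at least 70% loss of cells showing the perinucleolar compartment, a nuclear body marking cancer cells; inconclusive means readout between -30 and a set limit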;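 further: plate controls were DMSO wells for no effect and camptothecin positive control wells for full effect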
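Read-out is percentage of cells bearing a perinucleolar compartment, from automated 20x imaging of fixed, Hoechst-stained PC3M PTB-GFP cells. Cells were seeded 4 h, then exposed 16 h to compound (23 nl of library stock) in duplicate plates.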
15-hLO-2 inh: inhibitors of human 15-lipoxygenase 2 (ALOX15B); O15296; purified 15hLO-2, xylenol orange hydroperoxide absorbance; 0.56% of 110,000 active; Potency, µM (highest dose often 57.1 µM), for the others: top-dose activity change, negative = inhibition, hits mostly inhibitors; further: potency means the concentration at half of the fitted maximal effect; nearly all actives have a fitted effect of over 60% in size
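Read-out: hydroperoxide product oxidises ferrous iron, measured as xylenol orange complex via the 573-to-405 nm absorbance ratio after 30 min. Reaction: 50 nM enzyme, 15 min compound preincubation, 45 uM arachidonic acid, 90 min RT, Hepes pH 7.5 with Triton X-100.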
IMPase inh: cell-permeable inhibitors of inositol monophosphatase (IMPase) | 120,000 tested, under 10 active | AID 901 | inhibition (IP1 accumulation), % at 46.1 µM | P97697 | CHO-M1 cells, IP1 accumulation, HTRF TR-FRET ratio; active means well fitted curve in the direction sought with a large enough effect in the signal ratio, not every such curve was filed as active; inconclusive means small, poorly fitted or top-dose-only effect, or a change in a side signal; inactive means no such curve, though single readings can be large or run the other way; the % refers to the signal ratio;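 further: cells stimulated with carbachol in lithium chloride buffer; plate controls were DMSO basal wells for no effect and reference inhibitor wells for full effect; higher means more IMPase inhibition seen as more IP1 and lower FRET ratio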
Target sequence (P97697 whole entry, looked up): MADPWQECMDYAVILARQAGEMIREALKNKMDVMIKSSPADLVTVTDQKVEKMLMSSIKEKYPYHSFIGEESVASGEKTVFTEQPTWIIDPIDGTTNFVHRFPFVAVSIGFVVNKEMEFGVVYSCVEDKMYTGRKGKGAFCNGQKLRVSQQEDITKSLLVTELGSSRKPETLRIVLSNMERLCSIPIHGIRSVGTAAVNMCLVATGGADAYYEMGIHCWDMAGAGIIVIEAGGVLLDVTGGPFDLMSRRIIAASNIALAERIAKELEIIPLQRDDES
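Seeded CHO-M1 cells were dosed with compound at up to 46 uM, stimulated with carbachol for 30 min, then lysed in IP-One detection reagents. Higher IP1 lowers the TR-FRET signal.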
The depositor's hits bear a star; ? = inconclusive; . = not tested or not shown; [ ] = another dose, or the depositor's remark. This is one part of a sample in which hits are shown more often than they occur. Unless noted, the call rests on the fitted dose curve; in most records, active means well fitted curve in the direction sought with a large enough effect; inconclusive means small, poorly fitted or top-dose-only effect, or another doubt; inactive means no such curve, though single readings can be large; an effect the other way counts as inactive or inconclusive. Unless noted, on the % scale 0 is the no-effect control and ±100 the full control effect.

SMILES	IMPase Li cell	12-hLO inh	PNC assembly inh	15-hLO-2 inh	IMPase inh
COc1ccc(-n2c(Cc3cccn3C)nnc2SCC(=O)Nc2ccccc2F)cc1	5%	1%	-108*	.	5
COc1cccc(C(=O)N2c3cc(C)ccc3C(C)(c3ccccc3)CC2(C)C)c1 (stereo not given)	.	.	.	.	-4
CC1=NOC(=O)/C1=C/c1ccc(-c2ccc(Cl)cc2)o1	23%[38.3 µM]	?	-29	7.9µM*	2
COCCN1CC(O)=C(c2nc3ccccc3c(=O)[nH]2)C1=N	1%	-2%	-100*	.	-6
Cc1nc(N[C@@H](Cc2c[nH]c3ccccc23)C(=O)O)c2oc3ccccc3c2n1	11µM*	-5%	-29	6%	-13
Cc1ccc(S(=O)(=O)C(C#N)c2nc3ccccc3nc2N2CCCC2)cc1 (stereo not given)	2%[38.3 µM]	28µM*	-11	?	?
O=C(O)c1cc(-c2ccco2)[nH]n1	3%	-12%	-89*	.	.
O=C(COc1ccc(S(=O)(=O)N2CCCC2)cc1Cl)NCc1ccc2c(c1)OCO2	34%[38.3 µM]	-6%	-107*	-9%	21
CCn1c(CNc2ccc(C(=O)O)cc2)nc2ccccc21	-5%[38.3 µM]	-7%	-109*	8%	-5
C=CCn1c(SCC(=O)N2CCN(c3ccc(F)cc3)CC2)nnc1-c1cccs1	?	2%	-96*	-5%	-22
COc1cc(NC(=O)C(=O)NNC(=O)C2CCCCC2)c(OC)cc1Cl	-10%	0%	-95*	.	.
COc1ccc(-c2noc(-c3cccc(Cl)c3)n2)cc1OC	5%	10%	33	.	.
CC1(C)CC(NC(=O)c2coc(=O)c(Br)c2)CC(C)(C)N1	-9%[38.3 µM]	-3%	-100*	3%	-5
S=C(NCCc1ccc(Cl)cc1)Nc1ccc(Cl)cc1Cl	21%	11µM*	-14	.	3
COc1ccc(Oc2ncc3nc(-c4ccc(F)cc4)c(=O)n(CCC#N)c3n2)cc1	1%	.	.	0%	.
O=C(c1ccc2snnc2c1)N1CCCCC1	4%	6%	-100*	.	-2
CCOCCO	-7%	-1%	.	4%	.
CCCN(C(=O)CCc1nc(-c2ccc(OC)cc2)no1)c1ccccc1F	.	.	.	.	5
COc1cc(NC(=S)NCCC(c2ccccc2)c2ccccc2)c(OC)cc1Cl	.	22µM*	74	.	-21
CC1(C)CC(=O)C2=C(C1)N(c1ccc(Cl)cc1)C(=O)C2(O)C(F)(F)F (stereo not given)	5%	3%	?	.	.
CCCOc1ccc(C2NC(=S)NC(c3ccccc3)=C2C(=O)Nc2ccc(C)cc2)cc1OC (stereo not given)	-2%	14µM*	?	.	-8
Cc1noc(C)c1COc1cccc(C(=O)Nc2ccc(OCc3ccccc3)cc2)c1	12%[38.3 µM]	0%	-18	3%	7
COC(=O)CN(n1cnnc1)S(=O)(=O)c1ccccc1Cl	26%[38.3 µM]	11%	?	1%	-7
COc1cc(C(=O)NC(=S)N(C)Cc2ccccc2)cc(OC)c1OC	2%	.	.	.	.
CCOC(=O)c1sc2nc(NC(=O)C3CC3)sc2c1C	13µM*	-9%	62	-2%	-1
SMILES	IMPase Li cell	12-hLO inh	PNC assembly inh	15-hLO-2 inh	IMPase inh
CCNc1ncc2ncc(=O)n(CCOC)c2n1	-8%	.	.	10%	.
Cc1nn(-c2ccccc2)c(Cl)c1C(=O)Nc1nnc(C2CCCCC2)s1	2%[38.3 µM]	5%	?	16%	1
Cc1ccc(S(=O)(=O)N2CCC(=O)N(C(COCc3ccc(Cl)cc3)C(C)C)CC2)cc1 (stereo not given)	17%	-11%	-119*	.	.
Cc1nc(N)nc2ccccc12	1%	4%[11.4 µM]	.	1%[11.4 µM]	.
O=C(NC1CCCC1)O[C@@H]1C(=O)c2cc(Br)ccc2O[C@H]1c1ccc2c(c1)OCO2	2%	.	.	.	.
Cc1noc(C)c1-c1ccc2ncnc(NC3CC3)c2c1	5%	-3%	.	7%	.
CC(=O)Nc1cccc(Oc2ncnc3scc(-c4ccc(C)cc4)c23)c1	19%	-4%	-83*	.	15

High-throughput results from PubChem.
